Test results published in PubChem BioAssay AID2330 (Broad Institute, 2010).
Screen size: about 37,000 compounds; about 2,800 (7.6%) were called active. Roughly 1% stayed inconclusive and do not appear here. Cut-off read from the data, not from the text of the source: active = inhibition above about 80%; inconclusive = no clear call, values can overlap the other calls; inactive = below that. The entries come from a sample that favours actives as a whole.

Assay: NOMO-1 AML cell viability reduction, primary screen, STK33 inhibitor project, CellTiter-Glo luminescence (AID 2330)
Conditions: NOMO-1 AML viability, 72 h, active compounds read high, concentration not given here

SMILES	inhibition
C[C@H](CO)N1C[C@H](C)[C@@H](CN(C)C(=O)Nc2ccccc2)Oc2c(NC(=O)CCCCCC(=O)Nc3ccccc3N)cccc2C1=O	21.7% (inactive)
COc1cc(OC)c(NC(=O)CSc2nnc(-c3ccncc3)n2-c2ccccc2)cc1Cl	37.4% (inactive)
C[C@H]1CN([C@@H](C)CO)C(=O)c2cccc(NC(=O)CCCCCC(=O)Nc3ccccc3N)c2O[C@@H]1CN(C)CC1CCCCC1	139% (active)
COc1ccc(CN(C)C[C@@H]2Oc3ccc(NC(=O)Nc4ccc(OC)cc4)cc3CC(=O)N([C@H](C)CO)C[C@H]2C)cc1	22% (inactive)
C[C@@H]1CN([C@H](C)CO)C(=O)Cc2cc(NC(=O)Nc3ccc4c(c3)OCO4)ccc2O[C@H]1CN(C)Cc1ccc(C(=O)O)cc1	20.5% (inactive)
C[C@H](CO)N1C[C@H](C)[C@H](CN(C)C)Oc2c(NS(=O)(=O)c3ccc(Cl)cc3)cccc2C1=O	17.7% (inactive)
O=C(CSc1nc2ccccc2o1)Nc1ccccn1	2.56% (inactive)
COc1ccc(S(=O)(=O)N(C)C[C@@H]2Oc3ccc(NC(=O)Cc4cn(C)c5ccccc45)cc3C(=O)N([C@H](C)CO)C[C@H]2C)cc1	3.23% (inactive)
C[C@@H]1CN([C@H](C)CO)C(=O)c2cc(NC(=O)Nc3ccc4c(c3)OCO4)ccc2O[C@@H]1CN(C)Cc1ccc(C(F)(F)F)cc1	50.9% (inactive)
CC(C)NC(=O)N(C)C[C@H]1Oc2c(NS(=O)(=O)c3cccs3)cccc2C(=O)N([C@H](C)CO)C[C@H]1C	-11.8% (inactive)
Cc1ccc(Cl)cc1NC(=O)CN(c1cccc(Cl)c1C)S(C)(=O)=O	47.6% (inactive)
Cc1noc(C)c1S(=O)(=O)Nc1ccc2c(c1)C(=O)N([C@@H](C)CO)C[C@@H](C)[C@H](CN(C)Cc1ccc(-c3ccccc3)cc1)O2	20.3% (inactive)
CC(C)NC(=O)N(C)C[C@@H]1Oc2ccc(NC(=O)C3CCCCC3)cc2CC(=O)N([C@H](C)CO)C[C@@H]1C	27.6% (inactive)
Cc1ccc(NC(N)=O)cc1	0.872% (inactive)
COc1ccc(S(=O)(=O)Nc2ccc3c(c2)C(=O)N([C@@H](C)CO)C[C@@H](C)[C@H](CN(C)S(=O)(=O)c2cccs2)O3)cc1	-10.4% (inactive)
C[C@@H]1CN([C@H](C)CO)C(=O)Cc2cc(NC(=O)Nc3ccc(F)cc3)ccc2O[C@@H]1CN(C)Cc1ccc2c(c1)OCO2	31% (inactive)
COc1ccc(CN(C)C[C@@H]2Oc3ccc(NC(=O)NC(C)C)cc3C(=O)N([C@@H](C)CO)C[C@H]2C)cc1	11.8% (inactive)
CCN1CCN(S(=O)(=O)c2cc(OCC(N)=O)c(C)cc2Cl)CC1	12.8% (inactive)
C[C@@H]1CN([C@H](C)CO)C(=O)Cc2cc(NC(=O)C3CCCCC3)ccc2O[C@@H]1CN(C)Cc1ccc(C(F)(F)F)cc1	101% (active)
Cc1ccc(S(=O)(=O)N(C)C[C@H]2Oc3ccc(NC(=O)CCCCCC(=O)Nc4ccccc4N)cc3C(=O)N([C@H](C)CO)C[C@H]2C)cc1	19.8% (inactive)

SMILES	inhibition
COc1ccc(NC(=O)C(=O)NCC(=O)Nc2cccc(C(F)(F)F)c2)cc1	14% (inactive)
COC(=O)c1ccc(NC(=O)CSc2nc(-c3ccccc3)c(-c3ccccc3)[nH]2)cc1	102% (active)
COC(=O)C1=CO[C@@H](O[C@@H]2O[C@H](CO)[C@@H](O)[C@H](O)[C@H]2O)[C@@H]2[C@@](C)(O)[C@@H](OC(=O)/C=C/c3ccc(OC)c(OC)c3)C[C@]12O	11.5% (inactive)
CC(=O)c1cccc(NC(=O)C(C)N(c2ccc(C)cc2)S(C)(=O)=O)c1 (stereo not given)	14.6% (inactive)
Cc1ccc(C)c(S(=O)(=O)NC(C)C(=O)Nc2ccc(Br)cc2F)c1 (stereo not given)	1.68% (inactive)
O=C(O)C1CC=CCC1C(=O)Nc1ccc(C(=O)N2CCCCC2)c(Cl)c1 (stereo not given)	2.77% (inactive)
C[C@H]1CN([C@@H](C)CO)C(=O)c2cc(NC(=O)Cc3cn(C)c4ccccc34)ccc2O[C@H]1CN(C)Cc1ccc(Cl)c(Cl)c1	84% (active)
C[C@@H]1CN([C@@H](C)CO)C(=O)c2cc(NC(=O)c3ccncc3)ccc2O[C@@H]1CN(C)Cc1ccncc1	-12.5% (inactive)
C[C@@H]1CN([C@@H](C)CO)C(=O)c2cccc(NC(=O)Nc3ccc(F)cc3)c2O[C@@H]1CN(C)Cc1ccc(C(=O)O)cc1	0.82% (inactive)
CC1(C)Cc2c(sc3ncn4nc(COc5ccc(Cl)cc5)nc4c23)C(C)(C)N1	142% (active)
C[C@@H]1CN([C@H](C)CO)C(=O)c2cccc(NC(=O)c3cnccn3)c2O[C@@H]1CN(C)Cc1ccncc1	13.1% (inactive)
C[C@@H]1CN([C@@H](C)CO)C(=O)c2cccc(NC(=O)c3ccncc3)c2O[C@H]1CN(C)S(=O)(=O)c1ccc(F)cc1	19.5% (inactive)
C[C@H](CO)N1C[C@H](C)[C@H](CN(C)Cc2ccc(C(F)(F)F)cc2)Oc2ccc(NS(C)(=O)=O)cc2C1=O	3.14% (inactive)
C[C@H](CO)N1C[C@H](C)[C@@H](CN(C)Cc2ccc(C(F)(F)F)cc2)Oc2c(NC(=O)NC3CCCCC3)cccc2C1=O	83.9% (active)
C[C@@H]1CN([C@@H](C)CO)C(=O)c2cc(NC(=O)c3ccncc3)ccc2O[C@H]1CN(C)Cc1ccc(C(=O)O)cc1	19.8% (inactive)
CC(C)NC(=O)N(C)C[C@H]1Oc2c(NC(=O)C3CCCCC3)cccc2C(=O)N([C@@H](C)CO)C[C@H]1C	-7.34% (inactive)
C[C@@H]1CCCCO[C@H](CN(C)Cc2ccccc2)[C@@H](C)CN([C@H](C)CO)C(=O)c2cc(NS(=O)(=O)c3ccc(Cl)cc3)ccc2O1	40.5% (inactive)
Cc1cc(=O)oc2cc(OCc3cccc(F)c3)ccc12	25.5% (inactive)
COC(=O)COc1cccc(NC(=O)c2cc(OC)c(OC)c(OC)c2)c1	124% (active)
C[C@H](CO)N1C[C@H](C)[C@@H](CN(C)Cc2ccc(Cl)c(Cl)c2)Oc2ccc(NS(=O)(=O)c3ccccc3)cc2C1=O	20.4% (inactive)

SMILES	inhibition
Cc1nc2ccccc2n1CC(O)COc1ccc(C2C=CCC2)cc1 (stereo not given)	85% (active)
COc1ccc(CN(C)C[C@H]2Oc3c(NC(=O)C4CCCCC4)cccc3C(=O)N([C@@H](C)CO)C[C@@H]2C)cc1	15.7% (inactive)
N#Cc1c(SCC(=O)Nc2ccc(F)cc2Cl)nc2c(c1C(F)(F)F)CCCCC2	24.5% (inactive)
COc1ccc(NC(=O)Nc2nn(Cc3ccc(Cl)cc3Cl)cc2Br)cc1OC	39.9% (inactive)
O=C(CSc1nnc(-c2ccccc2)c(-c2ccccc2)n1)Nc1ccccc1	1.52% (inactive)
C[C@@H]1CN([C@@H](C)CO)C(=O)c2cccc(NC(=O)c3cnccn3)c2O[C@H]1CN(C)Cc1ccc(C(=O)O)cc1	-15.7% (inactive)
COc1ccc(C(C)=O)cc1CSc1nnc(-c2ccc(Br)cc2)n1-c1ccccc1	15.8% (inactive)
Cc1cc(=O)[nH]c(SCc2cn3c(C)cc(C)nc3n2)n1	-6.02% (inactive)
C[C@H]1CN([C@@H](C)CO)C(=O)c2cccc(NC(=O)CCCCCC(=O)Nc3ccccc3N)c2O[C@@H]1CN(C)S(=O)(=O)c1cn(C)cn1	5.62% (inactive)
C[C@H]1CN([C@@H](C)CO)C(=O)c2cccc(NC(=O)Nc3ccccc3)c2O[C@@H]1CN(C)S(C)(=O)=O	-0.709% (inactive)
O=C(Nc1ccccc1)Nc1ccc(C2SCCS2)cc1	89.9% (active)
Cc1ccc([N+](=O)[O-])cc1N(CC(=O)Nc1ccc(Cl)c(C(F)(F)F)c1)S(C)(=O)=O	67.2% (inactive)
COc1ccc(CN(C)C[C@H]2Oc3ccc(NS(=O)(=O)c4ccc(Cl)cc4)cc3CC(=O)N([C@@H](C)CO)C[C@H]2C)cc1	40.8% (inactive)
COc1ccc(NC(=O)Nc2ccc3c(c2)C(=O)N([C@H](C)CO)C[C@H](C)[C@@H](CN(C)C(=O)Nc2ccc4c(c2)OCO4)O3)cc1	14.3% (inactive)
O=C(NCc1ccccn1)C(=O)Nc1cccc(Cl)c1Cl	-11.7% (inactive)
CC[C@]1(O)C[C@@H]2CN(CCc3c([nH]c4ccccc34)[C@@](C(=O)OC)(c3cc4c(cc3OC)N(C)[C@H]3[C@@](O)(C(=O)OC)[C@H](OC(C)=O)[C@]5(CC)C=CCN6CC[C@]43[C@@H]65)C2)C1	112% (active)
C[C@H](CO)N1C[C@H](C)[C@@H](CN(C)Cc2ccc(Cl)c(Cl)c2)Oc2c(NC(=O)C3CCCCC3)cccc2C1=O	102% (active)
CC(C)=CCCC1(C)C=Cc2c(ccc3c2[nH]c2cc(O)c(C)cc23)O1 (stereo not given)	108% (active)
COC(=O)CSc1nnc(-c2ccc(Cl)cc2)n1-c1ccc(Br)cc1	95.1% (active)
N#C/C(=C\c1ccc(O)c(O)c1)C(N)=O	44.4% (inactive)
